The term Inhibition denotes the drop in the measured response relative to a control, in per cent. A high value points to a response far below the control.

Drawing on ChEMBL document CHEMBL1157539, “Thousands of chemical starting points for antimalarial lead identification” (Nature, 2010), this text covers Inhibition for 40 compounds.

The first assay has as its system Plasmodium falciparum. Nature of the assay: GSK_TCMDC: Inhibition of Plasmodium falciparum 3D7 in whole red blood cells, using parasite LDH activity as an index of growth. Test compounds present at 2uM. In kind it is functional.
In turn, `O=C(CCc1cccnc1)Nc1cccc(-c2ccc(-c3nc4cc(C(F)(F)F)ccc4[nH]3)s2)c1` gave an Inhibition of 89%.

`Cn1nc(-c2cccc(CNC3CCc4ccccc43)c2)c2cnc(NCCCN3CCCC3)nc21` (stereo not given) had an Inhibition of 99%.

Compound `Cc1c(Cc2ccc(F)cc2)c(Cl)nc2nc(N)nc(N)c12` came in with an Inhibition of 92%.

For `O=C(O)C(F)(F)F.c1cc(CNCC2CCCO2)cc(-c2ccc(-c3nc4ccccc4[nH]3)s2)c1` (stereo not given), the Inhibition was determined as 95%.

Take `Cc1cccc2nc(-c3cccc(-c4ccc(NC(=O)C(C)(C)c5ccccn5)cc4)c3)[nH]c12`: the Inhibition is given as 97%.

Compound `CCOC(=O)c1ccc(NC(=O)NC2CCN(CCCCCNC(=O)/C=C/c3ccc(Cl)c(Cl)c3)C2)cc1` (stereo not given) showed an Inhibition of 98%.

The compound `CCOC(=O)CC[C@H](NC(=O)c1ccc(NS(=O)(=O)c2ccc(-c3cnc(N)[nH]c3=O)cc2)cc1)C(=O)OCC` returned an Inhibition of 95%.

`NS(=O)(=O)c1cncc(-c2ccc3nccc(-c4cn[nH]c4)c3n2)c1` gave an Inhibition of 99%.

Compound `CC(C)c1sc(N2CCN(C)CC2)nc1C(=O)NCCc1cccc(Cl)c1.O=C(O)C(F)(F)F` registered an Inhibition of 91%.

As for `O=C(Nc1cccc(CN2CCCN(CCc3ccccc3)CC2)c1)c1cc2ccccc2s1.O=C(O)C(F)(F)F`, the Inhibition is given as 93%.

In the case of `CO/C(=C\C=C\c1cc2cc(Cl)c(Cl)cc2[nH]1)C(=O)NC1CCN(CCCc2ccccc2)CC1`, the Inhibition is given as 93%.

In turn, `Nc1nc(N)c2c(Cl)c(CNc3cccc(C(=O)O)c3)ccc2n1` had an Inhibition of 93%.

The compound `CNC(=O)/C=C/c1cc(NC(=O)Nc2ccnc3c(Br)cccc23)ccc1OC` came in with an Inhibition of 95%.

`CS(=O)(=O)CCNCc1nc(-c2ccc3c(Nc4ccc(Cl)cc4F)ccnc3c2)cs1` yielded an Inhibition of 88%.

As for `Cc1cccc2nc(-c3ccc(-c4ccc(NC(=O)C(C)CN(C)C)cc4)s3)[nH]c12` (stereo not given), the Inhibition amounted to 100%.

In turn, `CCCC(C)Nc1nc(C)cc(N[C@@H](Cc2ccccc2)C(=O)Nc2ccc(OC)cc2)n1.O=C(O)C(F)(F)F` (stereo not given in full) gave an Inhibition of 100%.

The compound `CC(CN1CCN(C)CC1)C(=O)Nc1cccc(-c2cccc(-c3nc4ccccc4[nH]3)c2)c1` (stereo not given) returned an Inhibition of 88%.

In turn, `COCCNCc1ncsc1-c1ccc2c(Nc3ccc(Oc4ccccc4)cc3)ccnc2c1` yielded an Inhibition of 91%.

In turn, `Cl.N#Cc1ccc2c(c1)CCN(CCC1CCC(NC(=O)/C=C/c3ccc(F)c4ccccc34)CC1)CC2` (stereo not given) came in with an Inhibition of 95%.

On to `O=C(O)C(F)(F)F.c1cncc(CCNCc2cccc(-c3csc(-c4nc5ccccc5[nH]4)c3)c2)c1`, for which the Inhibition stood at 100%.

Compound `CC(C)Cc1nc(N)nc(N)c1-c1ccc(Cl)cc1` displayed an Inhibition of 96%.

Regarding `O=C(C=Cc1ccc(Cl)c(Cl)c1)NCCCCCN1CCC(CCNS(=O)(=O)c2ccc(Br)cc2)CC1`, the Inhibition is reported as 91%.

For the compound `CCN(CCN(C)C)Cc1ccc(-c2ccc(NS(=O)(=O)c3cccc4cccnc34)cc2)cc1.O=C(O)C(F)(F)F`, the Inhibition is 91%.

`CC1CN(Cc2ccccc2)CCN1c1ccc(NC(=O)c2ccc(F)cc2)cc1.O=C(O)C(F)(F)F` (stereo not given): the Inhibition was 87%.

`O=C(O)C(F)(F)F.O=[N+]([O-])c1cccc(CNC2CCN(Cc3ccc4ccccc4c3)CC2)c1` gave an Inhibition of 100%.

`CC(C)NCc1cccc(-c2ccc(-c3nc4cc(C(F)(F)F)ccc4[nH]3)cc2)c1.O=C(O)C(F)(F)F` had an Inhibition of 99%.

For the compound `Cl.N=C(N)NN=Cc1cc2ccccc2c2ccccc12`, the Inhibition is 100%.

`Cc1cc(N2CCCC2)nc(Nc2ccc(NC(=O)COc3ccccc3)cc2)n1`: the Inhibition came out at 100%.

The compound `CN1CCC(NCc2cccc(-c3ccc(S(=O)(=O)NCCN4CCCC4)s3)c2)CC1.O=C(O)C(F)(F)F` yielded an Inhibition of 91%.

The compound `COc1cc(NC(=O)c2ccc(-c3ccc(C(C)=O)cc3)s2)ccc1OCCN1CCCC1` displayed an Inhibition of 100%.

Compound `CCC1N=C(N)N=C(N)N1OCc1cccc2ccccc12` (stereo not given) showed an Inhibition of 93%.

For `Cl.O=C1Nc2ccc3ncccc3c2/C1=C/Nc1ccc(N2CCN(CCO)CC2)cc1`, the Inhibition was determined as 86%.

`CSc1cccc(Nc2nc3ccc(S(=O)(=O)NC(C)C(C)C)cc3n2[C@H](C)C(C)(C)C)c1` (stereo not given in full) gave an Inhibition of 97%.

For `Cc1ccc(NC(=O)NC2CCN(CCCCCNC(=O)C3CC3c3ccc(Cl)c(Cl)c3)CC2)cc1` (stereo not given), the Inhibition came out at 100%.

For the compound `CNS(=O)(=O)Cc1ccc(Nc2nccc(Nc3cccc4c3cnn4C(=O)Nc3ccccc3)n2)cc1`, the Inhibition worked out at 89%.

Compound `COc1ccc(NC(=O)CCNc2ccnc(NCCc3ccc(F)cc3)n2)cc1.O=C(O)C(F)(F)F` registered an Inhibition of 94%.

With `CC1(C)C=C(c2ccncc2)c2cc(Cl)ccc2O1.Cl`, the Inhibition was 97%.

`Cl.NC(=O)Nc1ccc2cn[nH]c2c1` returned an Inhibition of 97%.

`Cc1cc(N2CC=CCC2)nc(NC(=N)Nc2ccc(Cl)cc2)n1` registered an Inhibition of 100%.

For `Cc1cc(Cl)c(S(=O)(=O)N(C)c2ccccc2)cc1OCC(=O)NC1CCCCC1`, the Inhibition is on record as 99%.

Another assay relates to Plasmodium falciparum. The assay is described as follows: GSK_TCMDC: Inhibition of Plasmodium falciparum Dd2 in whole red blood cells, using parasite LDH activity as an index of growth. Test compounds present at 2uM. It counts as functional.
Turning to `O=C(CCc1cccnc1)Nc1cccc(-c2ccc(-c3nc4cc(C(F)(F)F)ccc4[nH]3)s2)c1`, the Inhibition came out at 13%.

Compound `Cn1nc(-c2cccc(CNC3CCc4ccccc43)c2)c2cnc(NCCCN3CCCC3)nc21` (stereo not given) yielded an Inhibition of 15%.

In turn, `Cc1c(Cc2ccc(F)cc2)c(Cl)nc2nc(N)nc(N)c12` gave an Inhibition of 1%.

As to `O=C(O)C(F)(F)F.c1cc(CNCC2CCCO2)cc(-c2ccc(-c3nc4ccccc4[nH]3)s2)c1` (stereo not given), the Inhibition amounted to 30%.

In the case of `Cc1cccc2nc(-c3cccc(-c4ccc(NC(=O)C(C)(C)c5ccccn5)cc4)c3)[nH]c12`, the Inhibition was determined as 4%.

`CCOC(=O)c1ccc(NC(=O)NC2CCN(CCCCCNC(=O)/C=C/c3ccc(Cl)c(Cl)c3)C2)cc1` (stereo not given): the Inhibition came to 0%.

On to `CCOC(=O)CC[C@H](NC(=O)c1ccc(NS(=O)(=O)c2ccc(-c3cnc(N)[nH]c3=O)cc2)cc1)C(=O)OCC`, for which the Inhibition is 2%.

In the case of `NS(=O)(=O)c1cncc(-c2ccc3nccc(-c4cn[nH]c4)c3n2)c1`, the Inhibition came to 100%.

For `CC(C)c1sc(N2CCN(C)CC2)nc1C(=O)NCCc1cccc(Cl)c1.O=C(O)C(F)(F)F`, the Inhibition is reported as 15%.

`O=C(Nc1cccc(CN2CCCN(CCc3ccccc3)CC2)c1)c1cc2ccccc2s1.O=C(O)C(F)(F)F` came in with an Inhibition of 39%.

Compound `CO/C(=C\C=C\c1cc2cc(Cl)c(Cl)cc2[nH]1)C(=O)NC1CCN(CCCc2ccccc2)CC1` displayed an Inhibition of 75%.

Compound `Nc1nc(N)c2c(Cl)c(CNc3cccc(C(=O)O)c3)ccc2n1` had an Inhibition of 97%.

Regarding `CNC(=O)/C=C/c1cc(NC(=O)Nc2ccnc3c(Br)cccc23)ccc1OC`, the Inhibition was determined as 68%.

As to `CS(=O)(=O)CCNCc1nc(-c2ccc3c(Nc4ccc(Cl)cc4F)ccnc3c2)cs1`, the Inhibition is 28%.

The compound `Cc1cccc2nc(-c3ccc(-c4ccc(NC(=O)C(C)CN(C)C)cc4)s3)[nH]c12` (stereo not given) registered an Inhibition of 98%.

In turn, `CCCC(C)Nc1nc(C)cc(N[C@@H](Cc2ccccc2)C(=O)Nc2ccc(OC)cc2)n1.O=C(O)C(F)(F)F` (stereo not given in full) displayed an Inhibition of 72%.

Consider `CC(CN1CCN(C)CC1)C(=O)Nc1cccc(-c2cccc(-c3nc4ccccc4[nH]3)c2)c1` (stereo not given), for which the Inhibition came out at 19%.

Compound `COCCNCc1ncsc1-c1ccc2c(Nc3ccc(Oc4ccccc4)cc3)ccnc2c1` returned an Inhibition of 93%.

Consider `Cl.N#Cc1ccc2c(c1)CCN(CCC1CCC(NC(=O)/C=C/c3ccc(F)c4ccccc34)CC1)CC2` (stereo not given), for which the Inhibition is given as 19%.

Turning to `O=C(O)C(F)(F)F.c1cncc(CCNCc2cccc(-c3csc(-c4nc5ccccc5[nH]4)c3)c2)c1`, the Inhibition came to 98%.

Consider `CC(C)Cc1nc(N)nc(N)c1-c1ccc(Cl)cc1`, for which the Inhibition is 3%.

Take `O=C(C=Cc1ccc(Cl)c(Cl)c1)NCCCCCN1CCC(CCNS(=O)(=O)c2ccc(Br)cc2)CC1`: the Inhibition came out at 0%.

`CCN(CCN(C)C)Cc1ccc(-c2ccc(NS(=O)(=O)c3cccc4cccnc34)cc2)cc1.O=C(O)C(F)(F)F` had an Inhibition of 57%.

`CC1CN(Cc2ccccc2)CCN1c1ccc(NC(=O)c2ccc(F)cc2)cc1.O=C(O)C(F)(F)F` (stereo not given) came in with an Inhibition of 89%.

Compound `O=C(O)C(F)(F)F.O=[N+]([O-])c1cccc(CNC2CCN(Cc3ccc4ccccc4c3)CC2)c1` had an Inhibition of 22%.

`CC(C)NCc1cccc(-c2ccc(-c3nc4cc(C(F)(F)F)ccc4[nH]3)cc2)c1.O=C(O)C(F)(F)F` returned an Inhibition of 96%.

`Cl.N=C(N)NN=Cc1cc2ccccc2c2ccccc12` displayed an Inhibition of 63%.

`Cc1cc(N2CCCC2)nc(Nc2ccc(NC(=O)COc3ccccc3)cc2)n1` came in with an Inhibition of 86%.

Take `CN1CCC(NCc2cccc(-c3ccc(S(=O)(=O)NCCN4CCCC4)s3)c2)CC1.O=C(O)C(F)(F)F`: the Inhibition is listed as 1%.

As to `COc1cc(NC(=O)c2ccc(-c3ccc(C(C)=O)cc3)s2)ccc1OCCN1CCCC1`, the Inhibition came out at 63%.

`CCC1N=C(N)N=C(N)N1OCc1cccc2ccccc12` (stereo not given) came in with an Inhibition of 1%.

For the compound `Cl.O=C1Nc2ccc3ncccc3c2/C1=C/Nc1ccc(N2CCN(CCO)CC2)cc1`, the Inhibition worked out at 55%.

As for `CSc1cccc(Nc2nc3ccc(S(=O)(=O)NC(C)C(C)C)cc3n2[C@H](C)C(C)(C)C)c1` (stereo not given in full), the Inhibition is recorded as 98%.

The compound `Cc1ccc(NC(=O)NC2CCN(CCCCCNC(=O)C3CC3c3ccc(Cl)c(Cl)c3)CC2)cc1` (stereo not given) displayed an Inhibition of 19%.

With `CNS(=O)(=O)Cc1ccc(Nc2nccc(Nc3cccc4c3cnn4C(=O)Nc3ccccc3)n2)cc1`, the Inhibition was found to be 5%.

`COc1ccc(NC(=O)CCNc2ccnc(NCCc3ccc(F)cc3)n2)cc1.O=C(O)C(F)(F)F` returned an Inhibition of 5%.

Take `CC1(C)C=C(c2ccncc2)c2cc(Cl)ccc2O1.Cl`: the Inhibition is on record as 22%.

With `Cl.NC(=O)Nc1ccc2cn[nH]c2c1`, the Inhibition is reported as 0%.

As for `Cc1cc(N2CC=CCC2)nc(NC(=N)Nc2ccc(Cl)cc2)n1`, the Inhibition was 78%.

In the case of `Cc1cc(Cl)c(S(=O)(=O)N(C)c2ccccc2)cc1OCC(=O)NC1CCCCC1`, the Inhibition came out at 94%.
